Where “and” joins values, the source holds several entries; their conditions need not be identical. Equal entries are not always repeated. Some structures have more than one record in an assay (separate samples or runs), and their calls can disagree. Calls of active or inactive are those of the source. Rule for the calls: active = hit-call score of the fitted dose curve at least 0.9, where 1 is the maximum; inactive = score below 0.9.
Key:
[1] = read-out: Transforming growth factor beta 1 (TGFb1), TGFB1 (gene 7040); assay: BSK_KF3CT_TGFb1: BioMAP Diversity Plus: KF3CT Assay for Transforming growth factor beta 1 (TGFb1) Biomarker Activity (AID 2283072); details: primary human keratinocytes with fibroblasts; actives raise or lower the signal
Method in brief: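 Read-out: ELISA for TGF-b1 in keratinocyte/foreskin fibroblast human skin co-culture, 24 h after dosing; bidirectional curve fit vs DMSO baseline; gain or loss of signal scored.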

[2] = read-out: C-C motif chemokine 2 (Homo sapiens) (UniProt P13500); assay: BSK_KF3CT_MCP1: BioMAP Diversity Plus: KF3CT Assay for Monocyte Chemoattractant Protein 1 (MCP1/CCL2) Biomarker Activity (AID 2283073); details: primary human keratinocytes with fibroblasts; actives raise or lower the signal
Method in brief: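 Human keratinocyte–foreskin fibroblast co-culture; MCP-1 measured by ELISA 24 h after dosing. Bidirectional fit vs DMSO; cytotoxicity tracked by SRB total protein in parallel cultures.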

[3] = read-out: Matrix Metallopeptidase 9 (MMP9), MMP9 (gene 4318); assay: BSK_KF3CT_MMP9: BioMAP Diversity Plus: KF3CT Assay for Matrix Metallopeptidase 9 (MMP9) Biomarker Activity (AID 2283074); details: primary human keratinocytes with fibroblasts; actives raise or lower the signal;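 for AC50: MMP9 protein level quantified by ELISA in the co-culture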
Method in brief: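 MMP-9 quantified by ELISA after 24 h chemical treatment of primary human skin keratinocyte/fibroblast co-cultures; gain or loss fitted against DMSO, with parallel SRB staining (0.1% SRB, 560 nm) for overt cytotoxicity.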

[4] = read-out: urokinase plasminogen activator (uPA), PLAU (gene 5328); assay: BSK_KF3CT_uPA: BioMAP Diversity Plus: KF3CT Assay for urokinase plasminogen activator (uPA) Biomarker Activity (AID 2283075); details: primary human keratinocytes with fibroblasts; actives raise or lower the signal
Method in brief: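 ELISA read-out of uPA 24 h after dosing human skin keratinocytes co-cultured with foreskin fibroblasts. Signal change fitted both ways relative to DMSO; sulforhodamine B on parallel cultures marks overt cytotoxicity.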

[5] = read-out: CD40, CD40 (gene 958); assay: BSK_LPS_CD40: BioMAP Diversity Plus: LPS Assay for CD40 Biomarker Activity (AID 2283076); details: primary human HUVEC with PBMC; actives raise or lower the signal
Method in brief: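 HUVEC plus PBMC co-culture stimulated with LPS; CD40 quantified by ELISA 24 h after compound dosing. Fitting was bidirectional relative to DMSO. SRB staining of parallel cultures flagged overt cytotoxicity.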

[6] = read-out: E-selectin (Homo sapiens) (UniProt P16581); assay: BSK_LPS_Eselectin: BioMAP Diversity Plus: LPS Assay for Eselectin Biomarker Activity (AID 2283077); details: primary human HUVEC with PBMC; actives raise or lower the signal
Method in brief: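 Human umbilical vein endothelial cells co-cultured with PBMC under LPS stimulation; cell-surface E-selectin measured by ELISA 24 h after dosing. Change in either direction versus DMSO, with SRB total-protein staining in parallel cultures for cytotoxicity.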

[7] = read-out: Interleukin-8 (IL8), CXCL8 (gene 3576); assay: BSK_LPS_IL8: BioMAP Diversity Plus: LPS Assay for Interleukin-8 (IL8) Biomarker Activity (AID 2283078); details: primary human HUVEC with PBMC; actives raise or lower the signal
Method in brief: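 Human umbilical vein endothelial cells co-cultured with PBMC, LPS-stimulated, exposed to compound for 24 h. IL-8 quantified by ELISA; fitted in both directions against DMSO, with SRB total-protein staining of parallel cultures for cytotoxicity.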

[8] = BSK_LPS_SRB: Viability Assessment in the BioMAP Diversity Plus: LPS Assay (AID 2283079); details: primary human HUVEC with PBMC;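 note: total protein by sulforhodamine B absorbance as a cytotoxicity measure; measured one day after compound addition; fitted in both directions against DMSO so loss or gain of signal counts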
Method in brief: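 Co-culture of human umbilical vein endothelial cells and PBMC, read 24 h after dosing. Total protein by 0.1% SRB staining after 10% TCA fixation, absorbance at 560 nm; bidirectional fit against DMSO.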

[9] = read-out: Interleukin-1 alpha (IL1a), IL1A (gene 3552); assay: BSK_LPS_IL1a: BioMAP Diversity Plus: LPS Assay for Interleukin-1 alpha (IL1a) Biomarker Activity (AID 2283080); details: primary human HUVEC with PBMC; actives raise or lower the signal
Method in brief: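 Human umbilical vein endothelial cells co-cultured with PBMC and stimulated with LPS; IL-1a measured by ELISA 24 h after dosing. Bidirectional fitting against DMSO; cytotoxicity checked by SRB staining in parallel cultures.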

[10] = read-out: Monocyte Chemoattractant Protein-1 (MCP1), CCL2 (gene 6347); assay: BSK_LPS_MCP1: BioMAP Diversity Plus: LPS Assay for Monocyte Chemoattractant Protein-1 (MCP1) Biomarker Activity (AID 2283081); details: primary human HUVEC with PBMC; actives raise or lower the signal;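 for AC50: secreted MCP-1 protein quantified by ELISA in culture supernatant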
Method in brief: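 Human umbilical vein endothelial cells co-cultured with PBMC, LPS-stimulated; secreted MCP-1 measured by ELISA 24 h after compound addition. Bidirectional curve fitting against DMSO baseline; SRB total-protein staining in parallel cultures for cytotoxicity.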

E-selectin (Homo sapiens), sequence (P16581 whole entry, looked up): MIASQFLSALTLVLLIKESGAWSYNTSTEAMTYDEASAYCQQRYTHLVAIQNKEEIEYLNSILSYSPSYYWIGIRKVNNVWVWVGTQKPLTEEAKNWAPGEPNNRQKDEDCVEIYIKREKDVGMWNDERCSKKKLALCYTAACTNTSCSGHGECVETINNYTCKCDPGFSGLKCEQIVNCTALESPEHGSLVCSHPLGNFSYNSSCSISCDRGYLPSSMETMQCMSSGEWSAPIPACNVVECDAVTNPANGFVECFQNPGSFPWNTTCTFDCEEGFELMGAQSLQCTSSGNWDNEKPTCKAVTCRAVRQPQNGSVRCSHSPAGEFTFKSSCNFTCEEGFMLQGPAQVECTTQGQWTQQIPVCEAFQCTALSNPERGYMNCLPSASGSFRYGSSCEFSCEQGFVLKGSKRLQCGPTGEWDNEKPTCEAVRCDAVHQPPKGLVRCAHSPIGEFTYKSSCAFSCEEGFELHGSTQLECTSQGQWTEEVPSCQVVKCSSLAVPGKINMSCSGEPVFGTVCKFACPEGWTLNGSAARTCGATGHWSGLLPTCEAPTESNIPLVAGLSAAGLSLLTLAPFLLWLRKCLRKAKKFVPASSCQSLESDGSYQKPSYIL

SMILES | outcome [1] | outcome [2] | outcome [3] | outcome [4] | outcome [5] | outcome [6] | outcome [7] | outcome [8] | outcome [9] | outcome [10] | AC50 [5] | AC50 [8] | AC50 [3] | AC50 [1] | AC50 [2] | AC50 [4] | AC50 [6] | AC50 [7] | AC50 [9] | AC50 [10]
O=[N+]([O-])c1ccc(O)cc1 | inactive | inactive | inactive | inactive | inactive | inactive | inactive | inactive | inactive | inactive | – | – | – | – | – | – | – | – | – | –
COCC(C)O (stereo unspecified) | inactive | inactive | inactive | inactive | inactive | inactive | inactive | inactive | inactive | inactive | – | – | – | – | – | – | – | – | – | –
OCCC(F)(F)C(F)(F)C(F)(F)C(F)(F)C(F)(F)C(F)(F)F | inactive | inactive | inactive | inactive | inactive | inactive | inactive | inactive | inactive | inactive | 40.8 µM (active) | 45.8 µM (active) | – | – | – | – | – | – | – | –
O=C(OCCOCCOC(=O)c1ccccc1)c1ccccc1 | inactive | inactive | inactive | inactive | inactive | inactive | inactive | inactive | inactive | inactive | – | – | – | – | – | – | – | – | – | –
CC(C)(C)CC(C)(C)c1ccc(O)c(-n2nc3ccccc3n2)c1 | inactive | inactive | – | inactive | inactive | inactive | inactive | inactive | inactive | inactive | – | – | 16.6 µM (active) | – | – | – | – | – | – | –
CCCCCCCCCCCCN1CCCC1=O | – | – | – | – | – | – | – | – | – | – | 32.2 µM (active) | 27.4 µM (active) | 35 µM (active) | 34.2 µM (active) | 34.3 µM (active) | 36.7 µM (active) | 33.8 µM (active) | 31.3 µM (active) | 33 µM (active) | 32.9 µM (active)
CC(C)(C)c1cccc(C(C)(C)C)c1O | – | – | – | – | inactive | inactive | inactive | inactive | inactive | inactive | – | – | 36.7 µM (active) | 36.1 µM (active) | 34.4 µM (active) | 39 µM (active) | – | – | – | –
CCN(CC)CCNc1ccc(CNC=O)c2sc3ccc(OC)cc3c(=O)c12 | – | – | – | – | – | – | – | – | – | – | 35.4 µM (active) | 25.3 µM (active) | 17.5 µM (active) | 26.7 µM (active) | 36.6 µM (active) | 25.8 µM (active) | 13.1 µM (active) | 11.2 µM (active) | 11.8 µM (active) | 20 µM (active)
OCCC(F)(F)C(F)(F)C(F)(F)C(F)(F)C(F)(F)C(F)(F)C(F)(F)C(F)(F)F | inactive | inactive | inactive | inactive | inactive | inactive | inactive | inactive | inactive | inactive | 30.6 µM (active) and 29.1 µM (active) | 15.8 µM (active) and 17.4 µM (active) | 13.6 µM (active) and 12.2 µM (active) | – | 20.1 µM (active) and 18 µM (active) | 17.1 µM (active) and 19.1 µM (active) | 40 µM (active) and 30 µM (active) | 30 µM (active) | 18.7 µM (active) and 23.8 µM (active) | 30.8 µM (active) and 21.8 µM (active)
C#C[C@]1(O)CC[C@H]2[C@@H]3CCC4=CC(=O)CC[C@@H]4[C@H]3CC[C@@]21C | inactive | inactive | inactive | inactive | inactive | – | – | – | inactive | – | – | 5.96 µM (active) | – | – | – | – | 6.29 µM (active) | 4.87 µM (active) | – | 8.06 µM (active)
c1ccc2c(c1)ccc1ccccc12 | inactive | inactive | inactive | inactive | inactive | inactive | inactive | inactive | inactive | inactive | – | – | – | – | – | – | – | – | – | –
CCC(C)(C)C1CCC(O)CC1 (stereo unspecified) | inactive | inactive | inactive | inactive | inactive | inactive | inactive | inactive | inactive | inactive | – | – | – | – | – | – | – | – | – | –
c1ccc2c(c1)Cc1ccccc1-2 | inactive | inactive | inactive | inactive | inactive | inactive | inactive | inactive | inactive | inactive | – | – | – | – | – | – | – | – | – | –
CC(=O)NC1(c2cccc(F)c2)CCN(CC[C@@]2(c3ccc(Cl)c(Cl)c3)CN(c3ccccc3)C(=O)CO2)CC1 | inactive | inactive | – | – | inactive | inactive | – | – | – | – | – | 12.8 µM (active) | 25.8 µM (active) | – | – | 27 µM (active) | – | 4.23 µM (active) | 24.9 µM (active) | 16.6 µM (active)
CN(C)C=O | inactive | inactive | inactive | inactive | inactive | inactive | inactive | inactive | inactive | inactive | – | – | – | – | – | – | – | – | – | –
